In PubChem BioAssay (EPA / NIEHS):
Results filed as inconclusive are left out. Activity calls are given as the source filed them. Rule for the calls: active = hit-call score of the fitted dose curve at least 0.9, where 1 is the maximum; inconclusive = response in the unintended direction; inactive = score below 0.9.

read-out: HMG-CoA synthase (HMGCS2), HMGCS2 (gene 3158); assay: CLD_HMGCS2_6hr: CellzDirect (CLD) Gene Expression Assay for HMG-CoA synthase (HMGCS2) at 6 hours (AID 2283682);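 note: actives raise HMGCS2 transcript above the 0.2% DMSO vehicle baseline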
Method: CLD_6hr is a cell-based, multiplexed-readout assay that uses hepatocyte, a human liver primary cell, with measurements taken at 6 hours after chemical dosing in a 96-well plate.CLD_HMGCS2_6hr is one of 16 assay component(s) measured or calculated from the CLD_6hr assay. It is designed to make measurements of mRNA induction, a form of inducible reporter, as detected with chemiluminescence signals by Quantitative Nuclease Protection Assay (qNPA) technology.Data from the assay component CLD_HMGCS2_6hr was analyzed at the endpoint, CLD_HMGCS2_6hr, in the positive analysis fitting direction relative to DMSO as the negative control and baseline of activity. Using a type of inducible reporter, gain-of-signal activity can be used to understand changes in the reporter gene as they relate to the gene HMGCS2. Furthermore, this assay endpoint can be referred to as a primary readout. To generalize the intended target to other relatable targets, this assay endpoint is annotated to the lyase intended target family, where subfamily is HMG-CoA synthase.
Human hepatocyte cultures were treated daily for two consecutive days with fresh dosing solutions containing appropriate concentrations of the 320 ToxCast chemicals (chemical identities were blinded to CellzDirect and other ToxCast collaborators), vehicle control (0.2% DMSO), and positive control inducers as summarized in Table 1. Due to the large number of treatment groups and chemicals examined, the ToxCast chemicals were divided into two groups (spanning two independent cultures of hepatocytes from separate donor preparations (Hu778: ToxCast plates 1 and 2; Hu776: ToxCast plates 3 and 4). Each preparation of human hepatocyte cultures was treated with respective vehicle control, medium only control, set of six positive controls/reference chemicals for the five hepatic receptor pathways, and a subset of eight of the ToxCast chemicals (indoxacarb, pyrithiobac-sodium, norflurazon, cyhalofop-butyl, methomyl, thiram, acetochlor, and propiconazole). These replicate data, coupled with internal replicates designed within the blinded ToxCast chemical library, provided additional data to evaluate interindividual differences between hepatocyte preparations and their potential impact on chemical profiles.Cell morphology and integrity were evaluated using phase-contrast microscopy as an indicator of hepatocyte cell health (Tyson & Green, 1987). Cultures for each treatment group (i.e., media, vehicle [0.2% DMSO], positive control inducers [multiple concentrations], and the ToxCast chemicals [multiple concentrations]) were observed and cell morphology was assessed relative to vehicle control cultures at each harvest time point (0, 6, 24, or 48 h). […] Images were evaluated at the conclusion of the study to assess changes in cell integrity and account for the effects of chemical exposure on uncharacteristic changes in concentration-dependent gene expression profiles. The results from these determinations of apparent cytotoxicity were annotated (yes/no) alongside the corresponding qNPA data for reference.At the conclusion of each treatment period, hepatocyte cultures (96-well) were washed with 1 volume of HBSS, lysed by addition of 25 ul ArrayPlate lysis buffer (HTG, Tucson, AZ), and 70 ul/well of Denaturation Oil, denatured by incubation at 95C for 10 min, and frozen at approximately -70C until analysis by nuclease protection assay (qNPA) (Roberts et al., 2007). For qNPA analysis, cell lysates were thawed at 50C for approximately 30 min, qNPA probes were added, and samples were incubated at 95C for 10 min to begin the detection process by denaturing the target RNA, dissociating the duplexes and secondary structure hybridization. At the conclusion of the hybridization period, S1 nuclease reagent was added to each sample to digest all nonprotected nucleotides at 50C for 60-90 min. […]

Structure (SMILES)	outcome	AC50
O=C(O)COc1ccc(Cl)cc1Cl	inactive	–
O=C(O)CCCOc1ccc(Cl)cc1Cl	inactive	–
O=S(=O)(O)C(F)(F)C(F)(F)C(F)(F)C(F)(F)C(F)(F)C(F)(F)C(F)(F)C(F)(F)F	–	3970 nM (active)
CCOCN(C(=O)CCl)c1c(C)cccc1CC	inactive	–
O=C(O)C(F)(F)C(F)(F)C(F)(F)C(F)(F)C(F)(F)C(F)(F)C(F)(F)F	inactive	–
CNC(=O)Oc1cccc(N=CN(C)C)c1	inactive	–
CNC(=O)Oc1ccccc1OC(C)C	inactive	–
COC(=O)c1ccccc1CS(=O)(=O)NC(=O)Nc1nc(OC)cc(OC)n1	inactive	–
CCCN(CCOc1c(Cl)cc(Cl)cc1Cl)C(=O)n1ccnc1	inactive	–
CCS(=O)(=O)c1cccnc1S(=O)(=O)NC(=O)Nc1nc(OC)cc(OC)n1	inactive	–
CCC(C)Nc1c([N+](=O)[O-])cc(C(C)(C)C)cc1[N+](=O)[O-] (centres undefined)	inactive	–
COP(=O)(OC)OC=C(Cl)Cl	inactive	–
O=C(Nc1ccccc1)Nc1cnns1	inactive	–
COc1cc(OC)nc(NC(=O)NS(=O)(=O)c2cc(NC=O)ccc2C(=O)N(C)C)n1	inactive	–
CNC(=O)CSP(=S)(OC)OC	inactive	–
CCOc1nc(NC)nc(NC(=O)NS(=O)(=O)c2ccccc2C(=O)OC)n1	inactive	–
CC[C@H](C)[C@H]1O[C@]2(C=C[C@@H]1C)C[C@@H]1C[C@@H](C/C=C(\C)[C@@H](O[C@H]3C[C@H](OC)[C@@H](O[C@H]4C[C@H](OC)[C@@H](O)[C@H](C)O4)[C@H](C)O3)[C@@H](C)/C=C/C=C3\CO[C@@H]4[C@H](O)C(C)=C[C@@H](C(=O)O1)[C@]34O)O2 (tested in a mixture with another compound)	inactive	–

Structure (SMILES)	outcome	AC50
O=[N+]([O-])/N=C1\NCCN1Cc1ccc(Cl)nc1	inactive	–
OCCOc1ccccc1	inactive	–
Oc1cc(Cl)ccc1Oc1ccc(Cl)cc1Cl	inactive	–
CNC(=O)/C=C(\C)OP(=O)(OC)OC	inactive	–
[2H]C1([2H])[n+]2ccccc2-c2cccc[n+]2C1([2H])[2H]	inactive	–
CC1(c2ccc(Oc3ccccc3)cc2)OC(=O)N(Nc2ccccc2)C1=O (centres undefined)	inactive	–
CCc1ccc(C(=O)NN(C(=O)c2cc(C)cc(C)c2)C(C)(C)C)cc1	inactive	–
N#CN	inactive	–
Clc1ccccc1-c1nnc(-c2ccccc2Cl)nn1	inactive	–
CC(C)(C)C(O)C(Oc1ccc(Cl)cc1)n1cncn1 (centres undefined)	inactive	–
O=C1c2ccccc2C(=O)N1SC(Cl)(Cl)Cl	inactive	–
Cc1cc(C)nc(NC(=O)NS(=O)(=O)c2ccccc2C(=O)OC2COC2)n1	inactive	–
Cc1[nH]c(=O)n(C(C)(C)C)c(=O)c1Cl	inactive	–
Oc1ccc(Cl)cc1Cc1ccccc1	inactive	–
CCN(CC)C(=O)SCc1ccc(Cl)cc1	inactive	–
O=S1OCC2C(CO1)C1(Cl)C(Cl)=C(Cl)C2(Cl)C1(Cl)Cl (centres undefined)	inactive	–
COC(=O)c1ccccc1S(=O)(=O)NC(=O)Nc1nc(C)nc(OC)n1	–	11.7 nM (active)
